This note sets out measurements from PubChem BioAssay (NCI).

The panel holds about 83,000 compounds, 20% with a hit somewhere; the sample as a whole holds those more often.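 How to read the values: 0–100, growth inhibition (40 = 60% inhibited); 0, no net growth; -100 to 0, cell death (-40 = 40% of starting cells died; -100 = all dead).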 A number with no mark means an inactive call. Activity calls are given as the source filed them. The calls were made as follows: active = growth percent below 10; inactive = the rest.

Among the test systems are NCI-H23 lung; NCI-H226 lung; NCI-H322M lung; HOP-62 NSCLC; NCI-H460 lung; HOP-92 NSCLC; NCI-H522 lung; A549/ATCC NSCLC; 786-0 renal; COLO 205 colon; DU-145 prostate; K-562 leukemia; MALME-3M melanoma; MDA-MB-231 breast; RXF 393 renal; SF-268 CNS; SF-295 CNS; SF-539 CNS; UACC-257 melanoma; M14 melanoma.
Test in all cases: NCI-60 one-dose screen, 48 h (100 = growth as untreated, 0 = no growth, -100 = all killed)
Holding throughout (conditions): 10 µM unless noted

`COc1ccc(C2Nc3nc(SC)nc(N)c3N=C3c4ccccc4CCC32)cc1` (stereo not given): the growth in the assay with NCI-H23 lung is 72.4%; with NCI-H226 lung, 107%; in the assay with NCI-H322M lung it was 109%; in the assay on HOP-62 NSCLC, 102%; with NCI-H460 lung, 86.7%; in the assay with HOP-92 NSCLC it was 50.7%. For the same compound, the growth in the assay with NCI-H522 lung is 90.9%; in the assay with A549/ATCC NSCLC, 102%; in the assay on 786-0 renal it was 93.6%; in the assay with COLO 205 colon it was 112%; in the assay on DU-145 prostate, 70.9%; in the assay on K-562 leukemia, 84.5%. The growth was 108% with MALME-3M melanoma; 83.5% in the assay on MDA-MB-231 breast; 122% in the assay with RXF 393 renal; 73.4% in the assay on SF-268 CNS; 105% with SF-295 CNS; 90.5% in the assay on SF-539 CNS. In addition, the growth in the assay on UACC-257 melanoma is 122%; in the assay on M14 melanoma it was 92.7%.
For the compound `CCN(CC)CCCN1C(=O)c2c(c(C)c3c(oc4cc(OC)ccc43)c2C)C1=O`, the growth with NCI-H23 lung was 105%; in the assay with NCI-H226 lung, -5.51% (active); in the assay on NCI-H322M lung it was 94.2%; in the assay on HOP-62 NSCLC, 109%; in the assay with NCI-H460 lung, 92.6%; in the assay on HOP-92 NSCLC, 87.3%. The growth with NCI-H522 lung was 104%; with A549/ATCC NSCLC, 92.5%; in the assay on 786-0 renal it was -79% (active); with COLO 205 colon, 86.1%; in the assay on DU-145 prostate, 112%; in the assay with K-562 leukemia it was -31.5% (active). For the same compound, the growth was 85.3% with MALME-3M melanoma; 96% in the assay on MDA-MB-231 breast; 73% in the assay with RXF 393 renal; 101% with SF-268 CNS; 100% with SF-295 CNS; 95.5% in the assay on SF-539 CNS. Further, the values for the growth with UACC-257 melanoma and in the assay with M14 melanoma were 114% and 108%, respectively.
Turning to `Cn1cc(-c2csc(-c3c[nH]c4ccc(F)cc34)n2)c2cnccc21`, the growth is 49.3% in the assay on NCI-H23 lung; 52% with NCI-H226 lung; 15.4% in the assay on NCI-H322M lung; -55.1% (active) in the assay with HOP-62 NSCLC; -54.3% (active) in the assay on NCI-H460 lung; -47% (active) in the assay on HOP-92 NSCLC. In addition, the growth in the assay on NCI-H522 lung was -78.5% (active); in the assay on A549/ATCC NSCLC it was 5.33% (active); in the assay on 786-0 renal it was -94.5% (active); in the assay on COLO 205 colon it was -93.2% (active); with DU-145 prostate, -19.6% (active); with K-562 leukemia it was -55.4% (active). Besides, the growth was -94.9% (active) with MALME-3M melanoma; -66.7% (active) with MDA-MB-231 breast; -90.8% (active) in the assay with RXF 393 renal; -25.4% (active) in the assay with SF-268 CNS; -75.4% (active) in the assay on SF-295 CNS; -93.7% (active) in the assay with SF-539 CNS. In addition, the growth in the assay with UACC-257 melanoma is -68.6% (active); in the assay with M14 melanoma, -87% (active).
As for `COC(=O)c1nc(-c2ccccc2)oc1S(=O)(=O)N(C)CCO`, the growth in the assay with NCI-H23 lung is 90.9%; in the assay on NCI-H226 lung, 90.8%; in the assay on NCI-H322M lung it was 94.6%; in the assay with HOP-62 NSCLC it was 103%; in the assay on NCI-H460 lung, 105%; in the assay on HOP-92 NSCLC, 41.7%. The growth in the assay on NCI-H522 lung is 32.7%; in the assay with A549/ATCC NSCLC, 91.2%; in the assay on 786-0 renal, 57.9%; with COLO 205 colon it was 48%; in the assay on DU-145 prostate, 65.4%; with K-562 leukemia it was 22.2%. The growth with MALME-3M melanoma was 69.6%; in the assay with MDA-MB-231 breast it was 78.3%; in the assay with RXF 393 renal, 64.8%; with SF-268 CNS, 92.3%; with SF-295 CNS, 104%; in the assay with SF-539 CNS, 68.7%. Also, the results for the growth in the assay with UACC-257 melanoma and in the assay on M14 melanoma were 63.8% and 41.1%, respectively.
In the case of `COc1ccc(CN2CCc3c(Cl)nc(N)nc3C2=O)c(OC)c1`, the growth is -62.1% [100 µM] (active) with NCI-H23 lung; 5.05% [100 µM] (active) in the assay on NCI-H226 lung; 14.9% [100 µM] with NCI-H322M lung; 40% [100 µM] with HOP-62 NSCLC; 1.6% [100 µM] (active) in the assay on NCI-H460 lung; -15.2% [100 µM] (active) with HOP-92 NSCLC. Moreover, the growth with NCI-H522 lung is 15.7% [100 µM]; with A549/ATCC NSCLC, 35.4% [100 µM]; in the assay on 786-0 renal, 19.6% [100 µM]; with COLO 205 colon, -48.6% [100 µM] (active); in the assay on DU-145 prostate, 20.8% [100 µM]; in the assay on K-562 leukemia, 14.8% [100 µM]. For the same compound, the growth in the assay on MALME-3M melanoma was 27.8% [100 µM]; in the assay with MDA-MB-231 breast it was 6.36% [100 µM] (active); in the assay with RXF 393 renal it was -20.2% [100 µM] (active); in the assay on SF-268 CNS it was -22.4% [100 µM] (active); in the assay on SF-295 CNS, 41.6% [100 µM]; with SF-539 CNS it was -25.3% [100 µM] (active). Besides, the growth with UACC-257 melanoma is 25.5% [100 µM]; in the assay with M14 melanoma, -70.8% [100 µM] (active).
As for `COc1ccc(Cl)cc1Nc1nc(C(F)(F)F)ccc1C(=O)N/N=C/c1ccc(N(C)C)cc1`, the growth with NCI-H23 lung is 95.4%; in the assay with NCI-H226 lung, 105%; in the assay with NCI-H322M lung, 80.8%; in the assay on HOP-62 NSCLC, 73.6%; with NCI-H460 lung, 143%; with HOP-92 NSCLC it was 85.4%. Besides, the growth in the assay on NCI-H522 lung is 105%; in the assay on A549/ATCC NSCLC, 97%; in the assay with 786-0 renal it was 76%; in the assay with COLO 205 colon it was 92.2%; in the assay on DU-145 prostate, 117%; with K-562 leukemia, 122%. For the same compound, the growth in the assay on MALME-3M melanoma was 92.2%; with MDA-MB-231 breast, 72.9%; in the assay with RXF 393 renal it was 75.6%; in the assay with SF-268 CNS, 107%; in the assay on SF-295 CNS, 154%; with SF-539 CNS, 115%. Besides, the figures for the growth in the assay on UACC-257 melanoma and with M14 melanoma were 110% and 81.3%, respectively.
For the compound `COc1ccc2nc3cc(Cl)ccc3c(NCCCNCCC(C)O)c2c1` (stereo not given), the growth was -48.8% (active) in the assay on NCI-H23 lung; -3.4% (active) in the assay with NCI-H226 lung; -24.8% (active) in the assay on NCI-H322M lung; -8.19% (active) in the assay on HOP-62 NSCLC; -53.5% (active) in the assay with NCI-H460 lung; -23.7% (active) in the assay with HOP-92 NSCLC. The growth in the assay with NCI-H522 lung was -34.3% (active); in the assay on A549/ATCC NSCLC, -17.6% (active); in the assay on 786-0 renal it was -49.5% (active); in the assay with COLO 205 colon it was -77.7% (active); with DU-145 prostate it was -16.2% (active); in the assay on K-562 leukemia, -18.1% (active). Moreover, the growth with MALME-3M melanoma was -76.1% (active); with MDA-MB-231 breast, -47.5% (active); with RXF 393 renal, -67.6% (active); with SF-268 CNS, -25.9% (active); with SF-295 CNS, -11.9% (active); in the assay on SF-539 CNS, -56.9% (active). In addition, the growth in the assay on UACC-257 melanoma is -83.9% (active); in the assay with M14 melanoma, -82% (active).
Take `CCCCCCCCCCCCC[C@H](O)C[C@H](O)[C@H](C)N`: the growth is 99.2% [1.25 µM] with NCI-H23 lung; 126% [1.25 µM] with NCI-H226 lung; 102% [1.25 µM] in the assay with NCI-H322M lung; 116% [1.25 µM] in the assay with HOP-62 NSCLC; 103% [1.25 µM] in the assay with NCI-H460 lung; 56.7% [1.25 µM] in the assay on HOP-92 NSCLC. For the same compound, the growth is 119% [1.25 µM] with NCI-H522 lung; 89.3% [1.25 µM] in the assay with A549/ATCC NSCLC; 85.9% [1.25 µM] with 786-0 renal; 92.2% [1.25 µM] in the assay with COLO 205 colon; 96.9% [1.25 µM] with DU-145 prostate; 102% [1.25 µM] in the assay on K-562 leukemia. Moreover, the growth with MALME-3M melanoma is 132% [1.25 µM]; in the assay with MDA-MB-231 breast, 90% [1.25 µM]; in the assay on RXF 393 renal it was 8.68% [1.25 µM] (active); in the assay on SF-268 CNS, 115% [1.25 µM]; with SF-295 CNS it was 108% [1.25 µM]; with SF-539 CNS, 100% [1.25 µM]. Further, the figures for the growth with UACC-257 melanoma and in the assay with M14 melanoma were 113% [1.25 µM] and 95.9% [1.25 µM], respectively.
